The source of these data is PubChem BioAssay.

Assay [1] can be described thus: small molecules captured by biotinylated probe aFSTL3 – biochemical, small-molecule microarray, fluorescence 635/667, stem cell growth factor project, primary screen (AID 1064).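 Further: measures binding of the biotinylated anti-FSTL3 antibody to printed compounds.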 The note with it: higher = more signal.
Assay [2] in a line: binders from COS7 lysate, DM2A8 probe, primary screen, torsin A project, cell lysate, small-molecule microarray, fluorescence 635/667 (AID 1065). The note with it: higher = more signal, COS7 lysate expressing mutant human TOR1A.
A short description of assay [3]: small molecules captured by biotinylated probe aFGF2 – biochemical, small-molecule microarray, fluorescence 635/667, stem cell growth factor project, primary screen (AID 1067).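 Further: measures binding of biotinylated aFGF2 protein to printed compounds on slides; z-score merges feature fluorescence and signal-to-noise across triplicate slides.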 The note with it: higher = more signal.
A short description of assay [4]: small molecules captured by biotinylated probe aFGF10 – biochemical, small-molecule microarray, fluorescence 635/667, stem cell growth factor project, primary screen (AID 1071).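 Further: score merges 667 nm spot intensity and signal to noise from triplicate slides.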 The note with it: higher = more signal.
For assay [5], the target named is Neurogenic locus notch homolog protein 2 (Homo sapiens) (UniProt Q04721). The assay is described as follows: small molecules binding Notch2 protein – biochemical, small-molecule microarray, 635 nm fluorescence, stem cell growth factors, primary screen (AID 1073). The note with it: higher = more signal.
In assay [6] the target is Pro-neuregulin-1, membrane-bound isoform (Homo sapiens) (UniProt Q02297). The experiment in a line: small molecules binding neuregulin-1 protein – biochemical, small-molecule microarray, fluorescence 635/667, psychiatric disease protein project, primary screen (AID 1075).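 Further: score combines 667 nm spot fluorescence with signal to noise.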 The note with it: NRG1 binding, 635 nm fluorescence, higher = more signal.
Pro-neuregulin-1, membrane-bound isoform (Homo sapiens), sequence (Q02297 whole entry, looked up, the tested form may be a part, canonical isoform): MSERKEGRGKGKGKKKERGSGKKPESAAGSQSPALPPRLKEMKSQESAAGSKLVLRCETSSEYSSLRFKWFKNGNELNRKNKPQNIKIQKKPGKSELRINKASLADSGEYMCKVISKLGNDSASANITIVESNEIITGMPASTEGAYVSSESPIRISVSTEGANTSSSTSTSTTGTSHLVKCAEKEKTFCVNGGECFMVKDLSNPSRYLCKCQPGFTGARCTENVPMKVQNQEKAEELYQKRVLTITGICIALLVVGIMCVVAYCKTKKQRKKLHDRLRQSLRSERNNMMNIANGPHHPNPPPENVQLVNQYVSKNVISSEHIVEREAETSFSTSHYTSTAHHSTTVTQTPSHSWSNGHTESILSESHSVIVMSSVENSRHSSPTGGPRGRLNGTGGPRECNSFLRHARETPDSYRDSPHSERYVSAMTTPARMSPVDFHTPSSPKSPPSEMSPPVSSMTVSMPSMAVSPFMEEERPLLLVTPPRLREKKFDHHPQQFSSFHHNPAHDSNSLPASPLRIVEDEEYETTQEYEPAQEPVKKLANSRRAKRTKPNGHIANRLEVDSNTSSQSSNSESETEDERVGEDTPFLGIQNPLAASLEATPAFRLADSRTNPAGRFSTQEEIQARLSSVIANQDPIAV
For assay [7], the system named is Neuregulin-1 EGF-like domain. The assay is described as follows: small molecules binding NRG1 EGF domain – biochemical, small-molecule microarray, 635 nm fluorescence, primary screen (AID 1081).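 Further: binding of the protein to compounds printed on small-molecule microarray slides.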 The note with it: higher = more signal.
Assay [8] can be described thus: FRG1 expression reporter modulators in myotubes – cell-based, C2C12 myotubes, firefly/Renilla luciferase, luminescence, FRG1 inhibition for FSHD, primary screen (AID 1084). The note with it: FRG1 promoter luciferase, higher = more signal, called active from +8 up or from −8 down.
Assay [9] can be described thus: small molecules captured by biotinylated probe aFST – biochemical, small-molecule microarray, fluorescence 635/667, stem cell growth factor project, primary screen (AID 1086).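 Further: score merges 667 nm fluorescence with signal-to-noise of each printed compound spot.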 The note with it: higher = more signal.
Assay [10] is described as follows: binders of probe aHhip on microarray, primary screen, stem cell growth factor project, biochemical, small-molecule microarray, fluorescence 635/667 (AID 1087).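 Further: score merges spot fluorescence at 667nm with spot signal to noise ratio.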 The note with it: higher = more signal.
Assay [11] deals with PRMT1 (protein arginine N-methyltransferase 1). The assay is described as follows: small molecules binding arginine methyltransferase PRMT1 – biochemical, small-molecule microarray, 635 nm fluorescence, primary screen (AID 1088).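 Further: binding of Prmt1 protein to compounds spotted on small-molecule microarray slides.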 The note with it: higher = more signal.
A short description of assay [12]: growth effects on S. cerevisiae YJM789 – YJM789 clinical isolate, OD600, 24 h, basal, primary screen (AID 1089).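 Further: growth of clinical yeast isolate S. cerevisiae YJM 789 seeded 1000 cells per well; test concentration not given here.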 The note with it: higher = more signal, called active from +8 up or from −8 down.
Assay [13] in a line: S. pombe growth modifiers, basal conditions – strain 972, OD600, 24 h, no modulator, primary screen (AID 1090).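 Further: basal condition with compound alone and no growth modifier present; test concentration not given here.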 The note with it: S. pombe 972 growth, higher = more signal, called active from +8 up or from −8 down.
Assay [14] is described as follows: budding yeast growth modifiers under rapamycin – strain BY4716, OD600, 96 h, primary screen (AID 1091). Further: test concentration not given here. The note with it: S. cerevisiae BY4716 + rapamycin, higher = more signal, called active from +8 up or from −8 down.
In assay [15] the target is Torsin-1A-interacting protein 2 (Homo sapiens) (UniProt Q8NFQ8). The experiment in a line: small molecules binding lysate-expressed LULL1 – cell lysate, human LULL1 lysate, 635/667 nm fluorescence, primary screen (AID 1092).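 Further: probe is lysate of COS7 cells overexpressing human LULL1; score merges per-feature 667 nm fluorescence with signal-to-noise.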 The note with it: small-molecule microarray, hLULL1 lysate binding, 635 nm fluorescence; higher = more signal.
Torsin-1A-interacting protein 2 (Homo sapiens), sequence (Q8NFQ8 whole entry, looked up): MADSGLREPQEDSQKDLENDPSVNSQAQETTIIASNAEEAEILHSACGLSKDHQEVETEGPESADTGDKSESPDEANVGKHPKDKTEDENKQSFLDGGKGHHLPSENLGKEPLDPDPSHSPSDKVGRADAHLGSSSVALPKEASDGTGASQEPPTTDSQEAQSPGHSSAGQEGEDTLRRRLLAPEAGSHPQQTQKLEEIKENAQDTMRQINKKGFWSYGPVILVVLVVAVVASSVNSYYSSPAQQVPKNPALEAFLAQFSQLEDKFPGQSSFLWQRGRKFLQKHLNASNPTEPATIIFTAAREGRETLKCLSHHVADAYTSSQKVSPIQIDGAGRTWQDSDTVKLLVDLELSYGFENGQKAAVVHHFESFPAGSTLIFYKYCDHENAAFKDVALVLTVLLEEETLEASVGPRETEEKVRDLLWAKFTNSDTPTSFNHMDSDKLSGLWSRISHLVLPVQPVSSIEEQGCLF
A short description of assay [16]: optical density change of DRC41 E. coli – strain DRC41, OD650, 24 h, E. coli filamentation project, primary screen (AID 1093).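 Further: MC1000 strain lacking acrAB efflux and sulA so SOS filamentation is blocked; test concentration not given here.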 The note with it: E. coli DRC41 growth, higher = more signal, called active from +8 up or from −8 down.
Assay [17] in a line: probe aLefty2 binding to arrayed compounds – biochemical, biotinylated probe, 635/667 nm fluorescence, primary screen (AID 1094).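 Further: score merges spot fluorescence near 667 nm with spot signal-to-noise ratio.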 The note with it: small-molecule microarray, higher = more signal.
Assay [18] concerns Noggin (protein binding on small-molecule microarray). The experiment in a line: small molecules binding Noggin protein – biochemical, 635/667 nm fluorescence, primary screen (AID 1095).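 Further: score merges 667 nm feature fluorescence with signal to noise over triplicate slides.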 The note with it: 635 nm fluorescence, higher = more signal.
Assay [19] deals with Neurogenic locus notch homolog protein 3 (Homo sapiens) (UniProt Q9UM47). The assay is described as follows: small molecules binding NOTCH3 protein – biochemical, 635/667 nm fluorescence, primary screen (AID 1096). The note with it: small-molecule microarray, 635 nm fluorescence, higher = more signal.
Neurogenic locus notch homolog protein 3 (Homo sapiens), sequence (Q9UM47 whole entry, looked up): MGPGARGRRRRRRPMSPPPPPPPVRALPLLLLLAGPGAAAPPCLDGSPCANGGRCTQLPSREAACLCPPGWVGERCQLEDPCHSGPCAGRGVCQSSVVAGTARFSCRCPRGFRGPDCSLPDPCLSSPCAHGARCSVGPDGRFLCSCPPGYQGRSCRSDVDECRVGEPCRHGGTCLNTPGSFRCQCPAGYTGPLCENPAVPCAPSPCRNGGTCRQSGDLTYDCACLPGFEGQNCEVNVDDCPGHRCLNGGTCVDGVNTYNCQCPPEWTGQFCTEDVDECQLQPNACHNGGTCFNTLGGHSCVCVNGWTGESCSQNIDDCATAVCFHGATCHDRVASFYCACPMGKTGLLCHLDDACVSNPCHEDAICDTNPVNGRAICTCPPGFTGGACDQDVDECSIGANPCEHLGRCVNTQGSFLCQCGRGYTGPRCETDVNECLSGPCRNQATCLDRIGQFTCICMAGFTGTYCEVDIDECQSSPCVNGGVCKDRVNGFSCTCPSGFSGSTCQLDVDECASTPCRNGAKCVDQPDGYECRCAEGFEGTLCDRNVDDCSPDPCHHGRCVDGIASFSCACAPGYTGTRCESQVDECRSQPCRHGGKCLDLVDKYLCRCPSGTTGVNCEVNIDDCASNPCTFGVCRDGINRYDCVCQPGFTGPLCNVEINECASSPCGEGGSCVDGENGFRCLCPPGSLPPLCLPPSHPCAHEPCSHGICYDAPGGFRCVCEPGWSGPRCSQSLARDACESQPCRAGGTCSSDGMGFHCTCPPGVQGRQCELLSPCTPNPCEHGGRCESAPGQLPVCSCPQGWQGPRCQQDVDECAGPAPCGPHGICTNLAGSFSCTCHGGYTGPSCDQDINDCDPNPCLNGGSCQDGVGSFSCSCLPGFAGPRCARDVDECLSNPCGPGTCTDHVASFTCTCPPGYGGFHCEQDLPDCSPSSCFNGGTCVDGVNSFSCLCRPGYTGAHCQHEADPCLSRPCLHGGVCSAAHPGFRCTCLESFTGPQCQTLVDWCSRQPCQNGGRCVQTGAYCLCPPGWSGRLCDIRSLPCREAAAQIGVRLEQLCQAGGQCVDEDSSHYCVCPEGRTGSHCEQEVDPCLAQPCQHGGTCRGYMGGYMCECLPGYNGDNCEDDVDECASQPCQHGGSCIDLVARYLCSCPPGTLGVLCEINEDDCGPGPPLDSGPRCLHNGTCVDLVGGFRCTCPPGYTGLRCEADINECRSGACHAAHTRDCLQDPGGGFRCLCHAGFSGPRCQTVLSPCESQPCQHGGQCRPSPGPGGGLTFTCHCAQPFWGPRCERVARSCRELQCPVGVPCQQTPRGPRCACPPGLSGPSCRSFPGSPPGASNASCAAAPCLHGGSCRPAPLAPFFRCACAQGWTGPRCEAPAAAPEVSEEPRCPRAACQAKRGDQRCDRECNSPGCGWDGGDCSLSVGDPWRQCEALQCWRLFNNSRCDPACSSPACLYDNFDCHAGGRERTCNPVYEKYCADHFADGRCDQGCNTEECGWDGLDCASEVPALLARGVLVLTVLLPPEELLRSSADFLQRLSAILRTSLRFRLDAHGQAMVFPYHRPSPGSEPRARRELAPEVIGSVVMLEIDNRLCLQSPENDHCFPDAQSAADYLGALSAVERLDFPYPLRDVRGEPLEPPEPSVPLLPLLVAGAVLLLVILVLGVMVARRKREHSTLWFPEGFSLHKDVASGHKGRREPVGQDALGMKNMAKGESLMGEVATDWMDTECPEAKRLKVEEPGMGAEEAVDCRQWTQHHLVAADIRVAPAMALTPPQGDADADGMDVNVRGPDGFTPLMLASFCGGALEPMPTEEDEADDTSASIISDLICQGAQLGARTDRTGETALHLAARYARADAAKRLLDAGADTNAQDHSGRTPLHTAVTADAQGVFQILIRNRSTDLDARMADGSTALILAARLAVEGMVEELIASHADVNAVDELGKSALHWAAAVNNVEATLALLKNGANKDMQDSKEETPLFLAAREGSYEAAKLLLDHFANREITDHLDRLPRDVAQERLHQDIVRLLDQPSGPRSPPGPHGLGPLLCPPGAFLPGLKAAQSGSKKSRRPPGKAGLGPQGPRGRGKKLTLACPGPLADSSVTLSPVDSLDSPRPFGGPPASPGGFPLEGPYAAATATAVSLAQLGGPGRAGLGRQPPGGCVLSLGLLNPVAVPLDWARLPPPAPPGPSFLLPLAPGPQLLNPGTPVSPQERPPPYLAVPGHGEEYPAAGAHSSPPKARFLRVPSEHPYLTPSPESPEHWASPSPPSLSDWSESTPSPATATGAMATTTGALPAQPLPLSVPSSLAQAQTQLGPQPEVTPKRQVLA
A short description of assay [20]: probe aEGFR binding to arrayed compounds – biochemical, biotinylated probe, 635/667 nm fluorescence, primary screen (AID 1097).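 Further: probe is a biotinylated anti-EGFR antibody binding compounds printed on slides; score combines fluorescence near 667 nm and signal to noise of each spot.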 The note with it: small-molecule microarray, higher = more signal.

The source made the active and inactive calls.

On to `COC(=O)[C@H](Cc1ccccc1)N[C@@H](/C=C/C1CC1)[C@H](O)Cc1ccccc1`, for which the composite z-score was 0.115 in assay [1]; -0.355 in assay [2]; 0.0748 in assay [3]; 0.699 in assay [4]; -1.08 in assay [5]; -0.292 in assay [6]. The composite z-score in [7] was 0.583; in assay [9], -0.575; in assay [10], -0.409; in assay [11], 0.136; in assay [15], 0.521; in assay [17], -0.127. Moreover, the values for the composite z-score in [18], in assay [19] and in [20] were -0.327, -0.505 and -0.218, respectively. Also, the z-score in [8] was -2.66 (inactive); in assay [12], -0.701 (inactive); in [13], -7.84 (inactive); in assay [14], -0.581 (inactive); in assay [16], -0.296 (inactive).
Turning to `COc1ccc([Si](C)(C)[C@@H]2[C@@H](CCO)O[C@]3(C(=O)N(Cc4ccc(N(C=O)c5ccccc5)cc4)c4ccccc43)[C@H]2C)cc1`, the composite z-score is 0.235 in assay [1]; 0.0422 in [2]; -0.0332 in assay [3]; 0.255 in assay [4]; 0.719 in assay [5]; 0.508 in assay [6]. Moreover, the composite z-score in [7] was 0.565; in [9] it was 0.643; in assay [10] it was -0.0994; in [11] it was 0.883; in assay [15], 0.758; in assay [17] it was 0.122. The composite z-score in [18] is 0.445; in [19], 0.332; in assay [20], -0.0466. In addition, the z-score in assay [8] was -3.73 (inactive); in assay [12], 1.47 (inactive); in [13], 0.552 (inactive); in assay [14] it was 25.3 (active); in [16], 0.0689 (inactive).
As to `CCOC(=O)[C@H]1C/C=C/C[C@H](C(=O)OCC)C(=O)O[C@H]2[C@@H](OC)O[C@H](CO)[C@@H](OC(=O)c3c(OC)cccc3OC)[C@@H]2OC1=O`, the composite z-score is 1.03 in [1]; 0.321 in assay [2]; -0.0275 in assay [3]; 0.259 in [4]; 0.297 in assay [5]; 1.12 in assay [6]. Besides, the composite z-score in [7] is 1.02; in [9], 0.951; in assay [10], 1.32; in assay [11], 1.33; in assay [15], 2.86; in assay [17] it was 0.573. Also, the composite z-score was 1.15 in assay [18], 0.982 in assay [19] and -0.0921 in assay [20]. Further, the z-score was 0.418 (inactive) in assay [8]; 0.172 (inactive) in assay [12]; -1.13 (inactive) in assay [13]; 3.72 (inactive) in [14]; -0.901 (inactive) in assay [16].
In the case of `O=C(c1ccccc1)N1C(=O)[C@]2(COC(c3ccc(OCCCO)cc3)=N2)Cc2ccccc21`, the composite z-score in assay [1] amounted to 0.303; in assay [2], 0.863; in assay [3], 0.11; in assay [4], 0.879; in [5] it was 0.839; in assay [6] it was 1.72. The composite z-score in assay [7] was 1.34; in [9], 0.647; in assay [10], -0.266; in [11] it was 1.53; in assay [15], 3.17; in assay [17], 0.133. Moreover, the composite z-score in [18] was 0.722; in assay [19], 1.15; in assay [20], -0.0989. The z-score in assay [8] is 1.23 (inactive); in [12], -1.84 (inactive); in assay [13], 0.901 (inactive); in [14], 4.51 (inactive); in assay [16], -0.178 (inactive).
Turning to `CN(C)CCCCCCNC(=O)[C@H]1C[C@H]2C(=O)N3CCC[C@H]3C(=O)N2[C@H]1c1ccc(O)cc1`, the composite z-score is -0.0698 in assay [1]; 1.93 in assay [2]; 0.0082 in [3]; 1.16 in [4]; 0.863 in assay [5]; 0.854 in assay [6]. In addition, the composite z-score in assay [7] worked out at 1.49; in [9], 0.2; in assay [10], 0.151; in assay [11], 1.53; in assay [15], 2.9; in [17], 0.172. In addition, the composite z-score in assay [18] amounted to 1.74; in assay [19], 1.07; in [20] it was 0.475. Besides, the z-score in assay [8] was 3.92 (inactive); in assay [12], -0.389 (inactive); in assay [13], -1.4 (inactive); in assay [14] it was 0.24 (inactive); in assay [16], 1.95 (inactive).
